We go through 16 compounds from PubChem BioAssay.

The nature of assay [1]: compounds binding Alexa647 anti-His antibody – biochemical, small-molecule microarray, 635 nm fluorescence, artefact control for SMM control protein annotation, primary screen (AID 1128).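 Note: score merges feature fluorescence with signal-to-noise for each printed compound spot.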 The note with it: higher = more signal.
The test system of assay [2] is Human papillomavirus type 1a E7 protein (residues 1-88). Description: HPV1a E7 small-molecule binders, primary screen, biochemical, small-molecule microarray, residues 1-88, 635 nm (AID 1129). The note with it: small-molecule microarray binding, fluorescence 635 nm; higher = more signal.
For assay [3], the target named is Focal adhesion kinase 1 (Homo sapiens) (UniProt Q05397). The assay can be described thus: PTK2 protein binding on printed compound slides – biochemical, small-molecule microarray, 635/667 nm fluorescence, BSA, DTT, primary screen (AID 1130).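 Note: composite of spot emission at 667 nm and signal to noise over triplicate slides.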 The following applies: 635 nm fluorescence, higher = more signal.
Chain of Focal adhesion kinase 1 (Homo sapiens) (Q05397 whole entry, looked up): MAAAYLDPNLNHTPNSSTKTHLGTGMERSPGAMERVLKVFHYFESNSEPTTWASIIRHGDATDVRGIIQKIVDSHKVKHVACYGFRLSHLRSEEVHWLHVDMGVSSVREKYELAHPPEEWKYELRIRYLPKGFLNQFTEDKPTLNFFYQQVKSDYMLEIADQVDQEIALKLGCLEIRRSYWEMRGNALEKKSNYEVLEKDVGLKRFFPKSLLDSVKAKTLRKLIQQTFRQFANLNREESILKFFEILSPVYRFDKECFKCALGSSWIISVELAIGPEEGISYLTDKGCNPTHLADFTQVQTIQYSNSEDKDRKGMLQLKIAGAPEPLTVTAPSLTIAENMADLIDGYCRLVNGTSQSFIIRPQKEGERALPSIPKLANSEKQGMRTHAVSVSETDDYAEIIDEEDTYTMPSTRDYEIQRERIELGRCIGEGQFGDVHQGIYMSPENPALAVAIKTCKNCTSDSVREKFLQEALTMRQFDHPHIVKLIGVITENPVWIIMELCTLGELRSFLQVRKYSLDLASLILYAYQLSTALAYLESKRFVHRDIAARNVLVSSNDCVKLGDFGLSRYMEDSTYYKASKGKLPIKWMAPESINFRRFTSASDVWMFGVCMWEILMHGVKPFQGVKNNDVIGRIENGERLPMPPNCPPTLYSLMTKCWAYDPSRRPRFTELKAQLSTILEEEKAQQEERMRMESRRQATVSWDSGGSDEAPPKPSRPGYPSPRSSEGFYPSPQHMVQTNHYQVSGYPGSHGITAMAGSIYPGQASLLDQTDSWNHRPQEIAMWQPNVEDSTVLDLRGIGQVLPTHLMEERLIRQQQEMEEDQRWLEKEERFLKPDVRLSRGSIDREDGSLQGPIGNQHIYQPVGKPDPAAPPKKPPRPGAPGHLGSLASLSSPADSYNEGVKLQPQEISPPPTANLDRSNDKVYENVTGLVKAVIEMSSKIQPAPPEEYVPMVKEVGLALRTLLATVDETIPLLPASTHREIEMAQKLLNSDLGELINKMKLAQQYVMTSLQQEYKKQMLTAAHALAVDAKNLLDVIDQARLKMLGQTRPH
In assay [4] the test system is Fibrinogen (Alexa647-labelled). The assay can be described thus: Alexa647-fibrinogen binding to printed small molecules – biochemical, small-molecule microarray, 635/667 nm fluorescence, artefact control for SMM control-protein annotation, profiling panel (AID 1131).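 Note: z-score merges 667 nm fluorescence with per-spot signal-to-noise over triplicate slides.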 The following applies: fibrinogen-A647 binding fluorescence, higher = more signal.
The target in assay [5] is Follistatin (Homo sapiens) (UniProt P19883). Description: FST protein binding to printed compounds – biochemical, small-molecule microarray, 635/667 nm fluorescence, primary screen (AID 1132). The note with it: 635 nm fluorescence, higher = more signal.
Chain of Follistatin (Homo sapiens) (P19883 whole entry, looked up): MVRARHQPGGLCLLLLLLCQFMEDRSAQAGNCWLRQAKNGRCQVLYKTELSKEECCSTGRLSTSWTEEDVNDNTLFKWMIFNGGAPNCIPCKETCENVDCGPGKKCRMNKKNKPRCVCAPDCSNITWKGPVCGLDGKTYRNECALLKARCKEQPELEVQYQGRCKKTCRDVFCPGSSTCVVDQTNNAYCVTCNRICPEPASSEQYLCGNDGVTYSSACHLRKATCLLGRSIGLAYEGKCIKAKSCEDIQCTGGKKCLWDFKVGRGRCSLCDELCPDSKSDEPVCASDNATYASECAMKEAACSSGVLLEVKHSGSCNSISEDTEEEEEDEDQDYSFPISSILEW
For assay [6], the target named is Fibroblast growth factor 2 (Homo sapiens) (UniProt P09038). The assay can be described thus: basic fibroblast growth factor binding to printed compounds – biochemical, small-molecule microarray, 635/667 nm fluorescence, primary screen (AID 1133). The following applies: FGF2, fluorescence 635/667, higher = more signal.
Chain of Fibroblast growth factor 2 (Homo sapiens) (P09038 whole entry, looked up): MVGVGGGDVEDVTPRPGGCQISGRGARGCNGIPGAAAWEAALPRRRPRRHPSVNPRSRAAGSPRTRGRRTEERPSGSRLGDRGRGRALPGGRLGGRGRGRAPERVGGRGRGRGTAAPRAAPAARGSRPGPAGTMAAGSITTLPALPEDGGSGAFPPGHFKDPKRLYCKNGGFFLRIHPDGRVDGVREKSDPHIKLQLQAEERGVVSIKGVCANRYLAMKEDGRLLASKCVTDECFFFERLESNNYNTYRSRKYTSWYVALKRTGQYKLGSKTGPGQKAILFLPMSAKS
The nature of assay [7]: JC-1 mitochondrial potential readout, lung cancer cells – cell-based, A549, JC-1 fluorescence, basal, 24 h, 100 nL, profiling panel (AID 1138).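 Note: A549 lung adenocarcinoma cells under basal conditions with no added stimulus; test concentration not given here.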 The note with it: higher = more signal.
The test system of assay [8] is Lefty1. Description: Lefty1 protein binding to printed compounds – biochemical, small-molecule microarray, 635/667 nm fluorescence, primary screen (AID 1139). The note with it: fluorescence 635/667, higher = more signal.
The test system of assay [9] is wheat germ agglutinin (Triticum aestivum), Alexa647-labelled. Description: Alexa647-WGA lectin binding to printed small molecules – biochemical, small-molecule microarray, 635/667 nm fluorescence, artefact control for SMM control-protein annotation, profiling panel (AID 1140).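 Note: score merges 667 nm feature emission with signal to noise over triplicate slides.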 The following applies: WGA-A647 binding, 635 nm fluorescence, higher = more signal.
The target of assay [10] is Luciferin 4-monooxygenase (Photinus pyralis) (UniProt P08659). The assay can be described thus: inhibition of purified Photinus pyralis luciferase – biochemical, luminescence, purified enzyme, 2006 set, primary screen (AID 1141).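 Note: cell-free assay with purified firefly luciferase at 100 ng per well in PBS; test concentration not given here.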 The following applies: purified firefly luciferase, SteadyGlo luminescence, 30 min; higher = more signal, called active from +8 up or from −8 down.
Chain of Luciferin 4-monooxygenase (Photinus pyralis) (P08659 whole entry, looked up): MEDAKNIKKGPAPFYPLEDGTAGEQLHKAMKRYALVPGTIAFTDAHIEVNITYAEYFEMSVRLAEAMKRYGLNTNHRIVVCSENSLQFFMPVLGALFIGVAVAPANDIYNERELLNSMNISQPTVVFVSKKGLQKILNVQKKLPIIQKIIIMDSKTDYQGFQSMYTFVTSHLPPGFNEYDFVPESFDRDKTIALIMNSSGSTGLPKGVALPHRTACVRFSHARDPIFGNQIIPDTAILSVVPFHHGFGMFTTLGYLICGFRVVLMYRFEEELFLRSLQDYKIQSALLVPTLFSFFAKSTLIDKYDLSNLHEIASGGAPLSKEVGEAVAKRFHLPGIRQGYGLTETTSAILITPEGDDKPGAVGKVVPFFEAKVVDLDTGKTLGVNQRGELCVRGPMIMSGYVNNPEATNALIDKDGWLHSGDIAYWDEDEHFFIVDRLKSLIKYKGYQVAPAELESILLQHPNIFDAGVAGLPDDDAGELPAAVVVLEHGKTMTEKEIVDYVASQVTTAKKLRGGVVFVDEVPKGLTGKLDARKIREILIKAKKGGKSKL

The source made the active and inactive calls.

On to `CCCCCN1CC=CC23O[C@@H]4/C=C\CCC(C)OC(=O)C4[C@H]2C(=O)N(CCCCCO)[C@@H]3C1=O` (stereo not given in full), for which the composite z-score is -0.0232 in assay [1]; -0.413 in assay [2]; -0.0791 in assay [3]; -1.46 in assay [4]; -0.35 in [5]; 0.517 in assay [6]. Further, the composite z-score in [8] came to 0.184; in assay [9], 0.233. The values for the z-score in assay [7] and in [10] were -0.108 and -2.73 (inactive), respectively.

Regarding `C=CCOC(=O)[C@@H]1[C@H]2C(=O)O[C@H](c3ccccc3)[C@H](c3ccccc3)N2[C@H](c2ccc(OCCOC(=O)[C@@H]3C[C@@H]4C(=O)NCC(=O)N4[C@@H]3c3cccc(OCCO)c3)cc2)[C@@]12C(=O)Nc1ccc(I)cc12`, the composite z-score was 1.26 in assay [1]; 1.17 in [2]; 0.259 in [3]; 0.615 in [4]; 1.32 in assay [5]; 1.31 in [6]. In addition, the composite z-score amounted to 0.914 in assay [8] and 0.449 in assay [9]. Also, the z-score in assay [7] is -1.21; in assay [10] it was -0.408 (inactive).

For `CC(C)NC(=O)[C@@]1(Cc2ccccc2I)c2ccccc2C(=O)N(Cc2ccccc2)[C@H]1c1ccc(CO)cc1`, the composite z-score in assay [1] turned out to be 3.2; in assay [2] it was 1.19; in assay [3] it was 1.05; in [4], 0.387; in [5], 1.29; in assay [6], 1.07. Also, the composite z-score in assay [8] was 1.19; in assay [9], 0.131. Also, the z-score in assay [7] was 0.188; in [10], 0.277 (inactive).

`[N-]=[N+]=Nc1ccccc1C[C@]1(C(=O)NCCN2CCOCC2)N=C(c2ccc(OCCCO)cc2)O[C@H]1c1ccccc1`: the composite z-score in assay [1] came out at 1.34; in assay [2] it was 1.27; in [3] it was 0.903; in [4], 0.952; in [5] it was 1.29; in assay [6] it was 0.877. The composite z-score in assay [8] was -0.246; in assay [9] it was 0.309. For the same compound, the results for the z-score in assay [7] and in assay [10] were 0.273 and -0.683 (inactive), respectively.

As to `COC(=O)C(CC#Cc1ccc2c(c1)[C@]1(C(=O)N2)[C@H](c2ccc(OCCO)cc2)N2[C@H](c3ccccc3)[C@H](c3ccccc3)OC(=O)[C@H]2[C@@H]1C(=O)NC[C@H](O)c1ccccc1)C(=O)OC`, the composite z-score in assay [1] is 1.06; in [2] it was 1.23; in assay [3], 0.751; in assay [4], 0.849; in assay [5], 0.966; in assay [6] it was 0.387. Also, the results for the composite z-score in assay [8] and in [9] were 0.346 and 1.16, respectively. The z-score was -0.816 in assay [7] and -1.67 (inactive) in assay [10].

Consider `C=CC[C@@]1(C(=O)NCC(O)CO)N=C(c2ccc(OCCCO)cc2)O[C@@H]1c1ccccc1N=[N+]=[N-]` (stereo not given in full), for which the composite z-score is 2.92 in [1]; 1.12 in assay [2]; -0.121 in assay [3]; 0.415 in [4]; 0.849 in assay [5]; -0.0851 in assay [6]. For the same compound, the composite z-score in [8] is 0.003; in [9], 1.12. Besides, the z-score is -0.921 in assay [7] and -11.2 (active) in assay [10].

For `CC(C)C[C@@H]1NC(=O)[C@H]2C[C@@H](C(=O)NCCCCCNC(=O)CS)[C@@H](c3cccc(OCCO)c3)N2C1=O`, the composite z-score was determined as 2.41 in assay [1]; 1.21 in [2]; 0.603 in assay [3]; 0.374 in assay [4]; 1.44 in [5]; 1.7 in assay [6]. For the same compound, the composite z-score in assay [8] is 1.35; in assay [9], 0.195. The figures for the z-score in [7] and in assay [10] were -0.628 and -1.15 (inactive), respectively.

Consider `C=C(COC)C(=O)CC[C@@H](OC(=O)c1cccnc1)c1ccc(CO)o1`, for which the composite z-score was -0.131 in [1]; 0.0982 in assay [2]; -0.111 in assay [3]; 0.39 in assay [4]; 1.18 in [5]; 1.46 in assay [6]. The results for the composite z-score in assay [8] and in [9] were 0.911 and -0.0265, respectively. Moreover, the z-score is 0.217 in [7] and -2.05 (inactive) in [10].

`CCCCCN1CC=CC23O[C@@H]4/C=C\CCCOC(=O)C4[C@H]2C(=O)N(CCCCCCO)[C@@H]3C1=O` (stereo not given in full): the composite z-score in assay [1] was 0.599; in [2], 0.906; in assay [3], 0.929; in [4], -2.05; in assay [5], -0.679; in assay [6] it was -0.964. The composite z-score worked out at 0.0393 in assay [8] and 1.14 in [9]. In addition, the z-score was 1.05 in [7] and -3.28 (inactive) in assay [10].

For the compound `COCCOC(=O)N1C(=O)[C@@]2(c3cc(C#CCNC(N)=O)ccc31)[C@H](c1ccc(OCCO)cc1)N1[C@H](c3ccccc3)[C@H](c3ccccc3)OC(=O)[C@H]1[C@@H]2C(=O)N1CCc2cc(OC)c(OC)cc2C1`, the composite z-score came to 0.276 in [1]; 0.665 in [2]; 0.145 in assay [3]; 0.531 in assay [4]; 1.38 in assay [5]; 1.2 in assay [6]. Further, the composite z-score was 0.658 in assay [8] and 0.848 in [9]. Besides, the figures for the z-score in assay [7] and in assay [10] were -1.41 and -0.702 (inactive), respectively.

With `COCCOC(=O)N1C(=O)[C@@]2(c3cc(C#CCCO)ccc31)[C@H](c1ccccc1OCCO)N1[C@H](c3ccccc3)[C@H](c3ccccc3)OC(=O)[C@H]1[C@@H]2C(=O)N1CCN(c2ncccn2)CC1`, the composite z-score came out at 1.64 in assay [1]; 1.21 in assay [2]; 0.714 in assay [3]; 0.807 in [4]; 1.32 in assay [5]; 0.819 in assay [6]. The composite z-score in [8] was determined as 1.38; in [9], 0.789. Further, the z-score in assay [7] is -0.835; in assay [10], -0.198 (inactive).

As to `[N-]=[N+]=NCc1ccccc1C[C@]1(C(=O)O)N=C(c2ccc(OCCCO)cc2)O[C@H]1c1ccccc1`, the composite z-score amounted to 1.29 in assay [1]; 1.13 in [2]; 0.165 in [3]; 0.687 in assay [4]; 0.0944 in [5]; 0.87 in assay [6]. The composite z-score in assay [8] is -1.43; in assay [9] it was 1.2. The figures for the z-score in [7] and in [10] were 0.0539 and 0.414 (inactive), respectively.

Turning to `CC(C)NC(=O)[C@@H]1c2ccccc2C(=O)N(Cc2ccccc2Cl)[C@H]1c1ccc(CO)cc1`, the composite z-score is 3.06 in [1]; 0.247 in [2]; -0.313 in assay [3]; -0.629 in [4]; -0.555 in [5]; -0.222 in [6]. The results for the composite z-score in [8] and in assay [9] were -0.221 and 0.842, respectively. Further, the z-score is 2.55 in assay [7] and -1.08 (inactive) in assay [10].

Consider `CCCNC(=O)[C@@]1(c2ccc([N+](=O)[O-])cc2)CC(=O)N(CC23CC4CC(CC(C4)C2)C3)[C@@H]1c1ccc(CO)cc1`, for which the composite z-score in assay [1] is 1.19; in assay [2], 1.04; in assay [3], 0.117; in assay [4], 0.356; in assay [5], 0.509; in assay [6], 1.23. For the same compound, the figures for the composite z-score in assay [8] and in assay [9] were -0.197 and -0.109, respectively. In addition, the values for the z-score in assay [7] and in assay [10] were 0.582 and 0.494 (inactive), respectively.

Consider `Cc1c(NC(=O)CC#N)c(=O)n(-c2ccccc2)n1C`, for which the composite z-score in assay [1] turned out to be 0.514; in assay [2], 0.469; in assay [3] it was 0.616; in assay [4], 0.134; in assay [5], 0.116; in assay [6], 0.291. The results for the composite z-score in assay [8] and in assay [9] were 0.645 and 0.114, respectively. The z-score was 0.385 in assay [7] and 0.551 (inactive) in assay [10].

For `O=C(O)[C@H]1C[C@H]2C(=O)NCC(=O)N2[C@H]1c1ccc(O)cc1`, the composite z-score in [1] is 2.65; in [2], -0.722; in assay [3] it was 0.0888; in assay [4], -0.908; in assay [5], 1.32; in assay [6], 1.05. Moreover, the composite z-score in [8] was 0.368; in assay [9], -0.0842. Also, the z-score was 1.97 in [7] and -1.54 (inactive) in assay [10].
